The nature of test [1]: qHTS assay for identifying genotoxic compounds that show differential cytotoxicity against isogenic chicken DT40 cell lines with known DNA damage response pathways - wild type cell line (AID 743012). Further: nearly all actives have a fitted effect of over 60% in size. Further: potency means the concentration at half of the fitted maximal effect. The essentials:
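Cytotoxicity in repair-proficient parental chicken DT40 cells serves as the comparator for Rad54/Ku70- and Rev3-deficient lines. Cells were exposed to compounds for 40 h at 37 C/5% CO2, and ATP-based luminescence (CellTiter-Glo) measured viability.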
(Quantitative high-throughput screening tests each substance at several concentrations.)

The nature of test [2]: qHTS assay for identifying genotoxic compounds that show differential cytotoxicity against isogenic chicken DT40 cell lines with known DNA damage response pathways - Rev3 mutant cell line (AID 743014). Further: nearly all actives have a fitted effect of over 55% in size. Further: potency means the concentration at half of the fitted maximal effect.
Test [3] can be described thus: qHTS assay to identify small molecule antagonists of the androgen receptor (AR) signaling pathway using the MDA cell line - cell viability counter screen (AID 743041; further: nearly all actives have a fitted effect of over 45% in size; further: potency means the concentration at half of the fitted maximal effect). Put shortly:
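Compound exposure lasted 16 h at 37C in MDA-kb2 AR-luc cells stimulated with R1881. Protease-based CellTiter-Fluor reagent was applied for the final 30 min and fluorescence measured.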

Test [4] in a line: qHTS assay for identifying genotoxic compounds that show differential cytotoxicity against isogenic chicken DT40 cell lines with known DNA damage response pathways - Rad54/Ku70 mutant cell line (AID 743015). Further: nearly all actives have a fitted effect of over 60% in size. Further: potency means the concentration at half of the fitted maximal effect.
Test [5] has as its target Androgen receptor (Homo sapiens) (UniProt P10275). Kind of test: qHTS assay to identify small molecule antagonists of the androgen receptor (AR) signaling pathway (AID 743035; active means well fitted inhibition curve with a large enough effect in the signal ratio in the repeat runs, not every such curve was filed as active; the % refers to the signal ratio; further: potency means the concentration at half of the fitted maximal effect). The essentials: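 Steps: seed AR-UAS-bla GripTite HEK293 cells, incubate 4 h at 37C; pin in test compound, then add agonist R1881; incubate 16 h at 37C; add LiveBLAzer B/G FRET substrate, 2 h at room temperature; read fluorescence.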

Test [6] has the same target. Kind of test: qHTS assay to identify small molecule agonists of the androgen receptor (AR) signaling pathway (AID 743036; active means well fitted activation curve with a large enough effect in the signal ratio in the repeat runs, with a control signal flat, not every such curve was filed as active; the % refers to the signal ratio). Put shortly: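 Quantitative HTS of the Tox21 10K library in HEK293 cells bearing a stably integrated UAS-controlled beta-lactamase reporter. Compound exposure lasted 16 h at 37C. Reporter activity was detected by FRET substrate fluorescence after 2 h at room temperature.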

Test [7] has the same target. Kind of test: qHTS assay to identify small molecule agonists of the androgen receptor (AR) signaling pathway using the MDA cell line (AID 743040; further: nearly all actives have a fitted effect of over 20% in size). The note with it: MDA-kb2 AR-luc cells, MMTV luciferase, 16 h; activity change: at 70.3 µM (top of the series), stronger effect = higher value. Put shortly:
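Testing was done with the MDA-kb2 AR-luc line, a human breast carcinoma stably transfected with MMTV-luciferase containing AR and GR response elements. Cells were exposed 16 h at 37C before ONE-Glo luminescence detection.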

For test [8] the target is unchanged. Kind of test: qHTS assay to identify small molecule antagonists of the androgen receptor (AR) signaling pathway using the MDA cell line (AID 743042; further: nearly all actives have a fitted effect of over 55% in size). The essentials: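 MDA-kb2 breast carcinoma cells carrying MMTV-luciferase (AR/GR responsive) were co-treated with compounds and the agonist R1881 for 16 h at 37C. Inhibition read as ONE-Glo luminescence; CellTiter-Fluor fluorescence measured in parallel for cytotoxicity.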

Test [9] can be described thus: qHTS assay to identify small molecule antagonists of the androgen receptor (AR) signaling pathway - cell viability counter screen (AID 743033; further: nearly all actives have a fitted effect of over 45% in size; further: potency means the concentration at half of the fitted maximal effect).

Values joined by “and” are separate entries in the source; they are usually repeats but may differ in a detail not shown here. Identical values can stand only once. Records with an inconclusive call do not appear. More than one record can exist for a structure, and the calls need not agree. Active and inactive are the calls of the source. Unless noted, the call rests on the fitted dose curve; in most records, active means well fitted curve in the direction sought with a large enough effect in the repeat runs; inconclusive means weak or mixed curves; inactive means no such curve, though single readings can be large; an effect the other way counts as inactive or inconclusive.

Sequence of Androgen receptor (Homo sapiens) (P10275 whole entry, looked up): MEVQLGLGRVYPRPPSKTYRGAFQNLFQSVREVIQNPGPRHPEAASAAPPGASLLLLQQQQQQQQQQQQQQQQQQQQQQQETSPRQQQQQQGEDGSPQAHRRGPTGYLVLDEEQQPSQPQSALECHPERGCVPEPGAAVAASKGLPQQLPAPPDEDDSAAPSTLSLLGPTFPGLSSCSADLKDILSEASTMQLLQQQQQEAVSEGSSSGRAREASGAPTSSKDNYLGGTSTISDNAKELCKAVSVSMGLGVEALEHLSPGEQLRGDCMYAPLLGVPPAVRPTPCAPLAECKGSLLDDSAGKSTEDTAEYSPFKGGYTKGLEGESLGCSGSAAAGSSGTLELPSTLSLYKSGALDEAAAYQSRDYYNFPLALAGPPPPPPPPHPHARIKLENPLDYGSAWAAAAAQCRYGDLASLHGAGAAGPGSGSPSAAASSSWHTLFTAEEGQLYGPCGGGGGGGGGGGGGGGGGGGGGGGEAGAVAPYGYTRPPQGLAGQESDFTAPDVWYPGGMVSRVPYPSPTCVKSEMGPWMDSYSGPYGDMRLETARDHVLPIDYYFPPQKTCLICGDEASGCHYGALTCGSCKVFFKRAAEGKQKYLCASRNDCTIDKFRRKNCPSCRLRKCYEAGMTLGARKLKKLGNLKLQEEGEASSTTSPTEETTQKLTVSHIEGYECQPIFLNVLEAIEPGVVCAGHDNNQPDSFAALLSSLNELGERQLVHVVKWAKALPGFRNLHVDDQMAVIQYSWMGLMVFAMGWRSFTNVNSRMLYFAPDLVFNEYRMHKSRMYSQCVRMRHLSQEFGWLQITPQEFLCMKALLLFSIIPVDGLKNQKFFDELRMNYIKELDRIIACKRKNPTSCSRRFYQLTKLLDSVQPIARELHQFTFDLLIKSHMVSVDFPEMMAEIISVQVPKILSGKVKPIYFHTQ

Turning to `N#CC(C#N)=C(C#N)C#N`, the Potency entry in test [1], in test [2] and in test [3] was “inactive” each time.

With `O=P(OCC(Br)CBr)(OCC(Br)CBr)OCC(Br)CBr` (stereo not given), the Potency in [1] is 41.1 µM (active); in test [2], 55.2 µM (active) and 20.6 µM (active); in test [4], 25.9 µM (active); in [5] it was 14 µM (active). Besides, the Potency result in test [6], in test [7] and in [3] was “inactive” in each case.

On to `O=C(O)C(F)(F)C(F)(F)C(F)(F)C(F)(F)C(F)(F)F`, for which the Potency entry in test [1], in test [4] and in test [3] was “inactive” throughout.

Regarding `Cc1cnc(C2=NC(C)(C(C)C)C(=O)N2)c(C(=O)O)c1` (stereo not given), the Potency entry in test [1], in [2], in test [4], in [5], in test [6] and in [7] was “inactive” throughout. Further, the Potency entry in test [3] and in test [8] was “inactive” each time.

Turning to `CC(C)(C)CC(C)(C)c1ccc(O)cc1`, the Potency in test [1] was 23.7 µM (active) and 12.2 µM (active); in [2], 11.9 µM (active) and 19.3 µM (active); in test [4], 27.3 µM (active). The Potency result in [7] and in test [8] was “inactive” throughout.

In the case of `CCSCc1ccccc1OC(=O)NC`, the Potency result in [4], in test [9] and in [3] was “inactive” throughout.

In the case of `OCC1CO1` (stereo not given), the Potency result in test [1], in test [2], in test [4], in [9] and in test [3] was “inactive” in each case.

Regarding `Cc1nc(N(C)C)nc(OC(=O)N(C)C)c1C`, the Potency result in test [1], in test [2], in test [4], in test [9] and in [3] was “inactive” throughout.

As for `Nc1cc(Cl)cc(C(=O)O)c1Cl`, the Potency entry in [1], in test [2] and in test [3] was “inactive” in each case.

`N#CC1(N=NC2(C#N)CCCCC2)CCCCC1`: the Potency entry in test [1], in [2], in [4] and in test [3] was “inactive” each time.

Take `CCCCCCCCP(=O)(O)O`: the Potency result in test [1], in [2], in test [9] and in test [3] was “inactive” in each case.

Regarding `NC(=O)CF`, the Potency entry in test [1], in test [2], in test [4] and in [3] was “inactive” each time.

Take `C1CS1`: the Potency result in [1], in test [2], in [9] and in test [3] was “inactive” throughout.

As for `Clc1ccc2ccccc2c1`, the Potency entry in [1], in test [2], in [4], in test [5], in test [6] and in test [7] was “inactive” in each case. The Potency entry in [3] and in test [8] was “inactive” each time.

Turning to `CC(=O)NNc1ccccc1`, the figures for the Potency in test [1], in test [2] and in test [4] were 1.52 µM (active), 2.15 µM (active) and 1.71 µM (active), respectively. Also, the Potency entry in test [5], in [6], in test [7], in [3] and in test [8] was “inactive” throughout.

Turning to `C=CCN1C[C@H](C)N([C@H](c2ccc(C(=O)N(CC)CC)cc2)c2cccc(OC)c2)C[C@H]1C`, the Potency in test [1] is 8.41 µM (active); in [2], 13.3 µM (active); in test [4], 18.8 µM (active). Moreover, in test [3], the Potency result was “inactive”.

On to `O=C(NC(=O)c1cc(F)c(F)cc1Cl)Nc1cc(F)ccc1N1CCC(C(=O)O)CC1`, for which the Potency result in test [2], in test [4], in [9] and in [3] was “inactive” each time.

With `CCOP(=S)(S)OCC`, the Potency result in test [2], in test [5], in test [7], in test [3] and in test [8] was “inactive” in each case.

Regarding `NC(=S)c1c(Cl)cccc1Cl`, in test [3], the Potency result was “inactive”.

With `O=[N+]([O-])O[C@H]1CO[C@H]2[C@@H]1OC[C@H]2O[N+](=O)[O-]`, the Potency entry in test [1], in test [2] and in test [3] was “inactive” each time.

Regarding `CN[C@@H](C)[C@H](O)c1ccccc1`, the Potency entry in test [1], in test [4], in [9] and in test [3] was “inactive” each time.

Regarding `C=C(C)C(=O)OCCCCOC(=O)C(=C)C`, the Potency entry in test [1], in [2] and in test [9] was “inactive” in each case.

Take `CCCC1CCCCN1` (stereo not given): the Potency result in test [1], in [2], in test [4] and in test [3] was “inactive” each time.

In the case of `O=C(O)c1cc(Cl)ccc1Cl`, the Potency entry in test [1], in test [2], in test [4], in test [9] and in test [3] was “inactive” each time.

On to `Cc1ccc(N)c(C)c1`, for which the Potency result in test [1], in test [2], in [4], in test [9] and in [3] was “inactive” throughout.

For the compound `c1ccc2sc(SNC3CCCCC3)nc2c1`, the Potency entry was “inactive and 61.1 µM (active)” in test [1]; “inactive and 61.1 µM (active)” in test [2]. Also, the Potency result in test [9] and in [3] was “inactive” throughout.

For `O=[N+]([O-])/C=C/c1ccccc1`, the Potency result in test [3] was “inactive”.

In the case of `CCNC(=O)NC(=O)/C(C#N)=N/OC`, the Potency result in test [1], in test [2], in test [4], in test [9] and in test [3] was “inactive” each time.

On to `O=C(CCl)CCl`, for which the Potency is 0.864 µM (active) in test [1]; 0.273 µM (active) in test [2]; “inactive and 686 nM (active)” in [4]. Besides, the Potency result in test [9] and in test [3] was “inactive” throughout.

Turning to `CCCCNC(=O)OCC#CI`, the Potency is 3.05 µM (active) and 611 nM (active) in [1]; 1.36 µM (active) and 1.22 µM (active) in test [2]; 2.72 µM (active) and 969 nM (active) in test [4]; 12.2 µM (active) and 19.5 µM (active) in [9]; 60.8 µM (active) in test [3].

As for `COc1ccccc1N1CCNCC1`, the Potency entry in test [1], in test [2], in test [9] and in test [3] was “inactive” in each case.

As to `O=C(Cl)OCCOCCOC(=O)Cl`, the Potency result in [1], in test [2], in test [4], in test [6], in test [7] and in test [3] was “inactive” throughout. The Potency entry in test [8] was “inactive”.

`CN1CC[C@]23c4c5ccc(O)c4O[C@H]2[C@@H](O)C=C[C@H]3[C@H]1C5`: the Potency entry in test [9], in [5], in test [7], in test [3] and in test [8] was “inactive” each time.

Regarding `C[C@]12CC[C@H]3[C@@H](CCC4=CC(=O)CC[C@@H]43)[C@@H]1CC[C@@H]2OC(=O)CCc1ccccc1`, the Potency result in test [2], in [4], in [9] and in test [3] was “inactive” in each case.

Turning to `Cc1ccccc1`, the Potency result in test [1], in test [2], in [4] and in test [3] was “inactive” in each case.

As to `CCCCCCCCCCCCN(C)C`, the Potency entry in test [1], in [2], in test [4] and in [3] was “inactive” throughout.
